# Rows were chosen to be rich in hits. Some 1.8% of all compounds tested hit in one or more screens of this group.
# BRCA1 expr act – BRCA1 expression activation | actives 1.1% (n = 380,000) | Potency, µM (series often up to 46.1 µM), actives largely listed as activators | MCF7-BRCA1-FFLuc reporter, luminescence, 48 h; response scale: scaled: vehicle 0%, 10 µM genistein 100%; also: nearly all actives have a fitted effect of over 80% in size
#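 Luminescence from a BRCA1-driven firefly luciferase in MCF7 cells was the read-out, taken 15 min after substrate addition following 48 h compound exposure at 37 °C. Data were normalized to a 10 microM genistein control and DMSO vehicle.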
# Akt phos inh – Akt phosphorylation inhibition; Neuro2A IGF-stimulated pAkt S473 HTRF, 20 min; active compounds read low; activity change, % for hits at 50 µM; actives 0.32% (n = 360,000); AID 651550; in the data active = activity change below about -80%; inconclusive = mostly about -51% to -80%
#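 Neuro2A cells (4,500/well, DMEM with 0.5% FBS) were treated with compound at a single 50 µM final concentration, stimulated with 6 nM IGF for 20 min at 37 °C, and lysed. Phospho-Akt Ser473 was read by HTRF as 665/615 ratio ×10^4.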
# CCT chaperon mod – modulators of cytosolic chaperonin (CCT/TRiC) activity | purified chaperonin ATPase assay, HTRF ADP detection, 30 min | activity change, % (test concentration not listed), hits read low | actives 0.3% (n = 360,000) | AID 651819; in the data active = activity change below about -30%
#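 We incubate TRiC, 40 or 20 nM final, with library compounds at 76 uM and 10 uM ATP for 30 min at 37 °C. ADP formed is detected with Transcreener HTRF reagents after 30 min at room temperature.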
# A-T KAP1 phos – potential ataxia-telangiectasia treatment. F2112 A-T fibroblasts, KAP-1 phosphorylation AlphaLISA; neocarzinostatin DNA damage 30 min before lysis. Potency, µM (highest dose often 57.5 µM), most hits filed as activators. actives 0.19% (n = 320,000). AID 485349; also: nearly all actives have a fitted effect of over 45% in size
#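 ATM-like activity read as KAP-1 phosphorylation via AlphaLISA donor/acceptor antibody pairs after lysis and 6 hr at 25C. Cells were ATM-null patient fibroblasts (F2112, hTERT), dosed 60 min, then exposed to the DSB inducer NCS for 30 min.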
# MmCpn inh – blocks the Methanococcus maripaludis chaperonin Mm-Cpn; purified Mm-Cpn ATPase, ADP Transcreener TR-FRET; Potency, µM (top dose mostly 76.9 µM), hits mostly inhibitors; actives 0.031% (n = 330,000); also: nearly all actives have a fitted effect of over 80% in size
#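 Quantitative HTS used 25 nM Mm-CPN and 10 uM ATP in magnesium/KCl Tris buffer, pH 7.4, with 1 mM DTT. Hydrolysis ran 30 min at 37°C; ADP was read by HTRF.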
# Numbers stand for hits; . = inactive; ? = inconclusive; / = no result shown; [ ] = dose if it differs, or a comment. Unless noted, calls follow the shape of the dose curve; as a rule, active = well fitted curve in the direction sought with a large enough effect; inconclusive = small, poorly fitted or top-dose-only effect, or another doubt; inactive = no such curve, though single readings can be large; an effect the other way counts as inactive or inconclusive.
SMILES,BRCA1 expr act,Akt phos inh,CCT chaperon mod,A-T KAP1 phos,MmCpn inh
CC1(C(=O)NS(=O)(=O)Cc2ccccc2C(F)(F)F)CCN1C(=O)c1cccc(F)c1 (stereo not given),.,.,.,/,/
COc1ccc(N2CCN(C(=O)c3c(C)oc4ncnc(N5CCCCC5)c34)CC2)cc1,.,/,/,/,/
COC(=O)c1ccc(NC(=O)Nc2cccc(F)c2)cc1,.,.,.,.,.
COc1cc2c(cc1OC)CN(CC(=O)Nc1ccc(S(=O)(=O)N(C)C)cc1)CC2,.,.,.,.,.
COCCNC(=O)c1cn(CCOC)c(=O)c2c1c1ccccc1n2C,.,.,.,.,.
CCOC(=O)c1ccc(NC(=O)C(=O)NCc2ccccn2)cc1,.,.,.,.,.
CC(C)Oc1nc(-c2ccccc2Cl)nc2ccccc12,.,.,.,32µM,.
COC(=O)C1=C(O)C2(C(=O)O)CC(C(=O)OC)=C(O)C(C(=O)O)(C1)C2,.,.,.,.,.
O=C(N/N=C/c1ccc(O)cc1O)/C(=C/c1ccccc1)CCO,.,.,-35,.,.
Cc1cc(NCCCn2ccnc2)n2ncc(-c3ccccc3)c2n1,?,-90%,.,.,.
O=c1c2ccccc2sn1-c1ccccc1,.,-107%,.,.,.
CCOC(=O)c1cc2ccccc2n1C1CCN(CCc2ccccc2)CC1,.,.,.,/,/
Cc1c(C#N)c2ncn(CCCN(C)C)c(=O)c2n1-c1ccccc1,.,.,.,.,.
CC(C)Cc1ccc(-c2ccc3nccn3c2)cc1,14µM,.,.,/,/
O=C(CC1CCCC1)Nc1ccc2c(c1)CCC2,10µM,.,.,.,.
CN(C(=O)C(C)(C)C)[C@H]1C[C@H]2c3[nH]c4ccccc4c3CCN2C(=O)[C@H]1CO,.,.,.,/,/
CC(C)NC(=O)c1ccc(-c2ccccc2C(F)(F)F)o1,11.2µM,.,.,.,.
Cc1ccc(NC(=O)NCc2ccccn2)cc1Cl,.,.,.,.,.
COc1cc(-c2nnc(COc3ccc(Cl)cc3C)o2)cc(OC)c1OC,.,.,.,.,.
Cc1ccccc1C(=O)Nc1nnc(CC(=O)N/N=C/c2cn(Cc3ccccc3)c3ccccc23)s1,.,.,.,.,.
COc1ccc(CN(Cc2ccccc2)C(=O)c2ccncc2)cc1COc1ccc(NC(C)=O)cc1,.,/,/,/,/
CCNC(=S)NNC(=O)c1cc(-c2cccc(C)c2)nc2ccccc12,4.47µM,.,.,.,.
COc1ccccc1NC(=O)C1=C(C)Nc2nc(SCc3cccc(F)c3)nn2C1c1ccc(C(=O)O)cc1 (stereo not given),/,/,/,.,.
CCc1nnc(NC(=O)/C=C/c2ccco2)s1,4µM,.,.,.,.
CC1CCC/C(=C(\C#N)c2nc(-c3cc4ccccc4oc3=O)cs2)C1 (stereo not given),3.16µM,.,.,.,.
SMILES,BRCA1 expr act,Akt phos inh,CCT chaperon mod,A-T KAP1 phos,MmCpn inh
CC(=O)Nc1cccc(NC(=O)Cc2nc(-c3ccccc3)sc2-c2ccc(C)cc2)c1,.,.,.,.,?
COc1ccc2cc(C[C@@H]3CC[C@@H](CO)O3)ccc2c1,2.82µM,.,.,.,.
O=C1NC(=O)C(=CC=Cc2ccccc2)S1,10µM,.,.,/,/
Cc1ccc(/C=N/NC(=O)c2ccco2)cc1,.,.,.,.,.
COc1ccc2nc(NC(=O)c3cc(C)oc3C)sc2c1,5µM,.,.,.,.
CCN(CC)S(=O)(=O)c1cc(C(=O)Nc2ccc(Cl)cn2)ccc1C,?,-113.6%,.,.,.
Cc1ccc(NC(=O)CCc2c(C)nn(-c3ccc(N4CCCCC4)nn3)c2C)cc1C,.,.,.,.,.
Oc1ccc(/C=C/c2cc(O)cc(O)c2)cc1,12.6µM,.,.,.,.
CSCCC(NC(=O)c1cc(C)oc1C)C(=O)O (stereo not given),.[1.84 µM],/,.,.,.
Cc1ccccc1-c1nnc(Cc2ccccc2)o1,2.8µM,.,.,.,.
CCCOc1ccc(C(=O)Nc2ccc(S(=O)(=O)NC3=NCCCCC3)cc2)cc1,.,.,.,.,.
COc1ccc[n+](CC(=O)c2ccc(F)cc2)c1,.,/,/,/,/
N#C/C(=C/c1ccc(F)cc1)C(N)=S,.,.,.,3.55µM,.
CCN(C(=O)c1cc2c(=O)n3ccccc3nc2n1C)C1CCCCC1,.,.,.,?,.
O=C(Nc1ccc2ccccc2c1)c1cccnc1,?,.,.,.,.
Cc1ccc2[nH]c(=O)c(CN(CCCO)Cc3nnnn3Cc3ccccc3)cc2c1,.,/,/,/,/
CCN(C(=O)c1cc2c(=O)n3ccccc3nc2n1CCCOC)C1CCCCC1,.,.,.,28.2µM,.
CC1CCc2c(sc3nc(C(C)(C)C)nc(N4CCN(C(=O)CCl)CC4)c23)C1 (stereo not given),.,.,.,?,.
COc1ccc(-c2cc(C(=O)Nc3cccc(Cl)c3)no2)cc1,3.16µM,.,.,10µM,.
COc1cccc(CNS(=O)(=O)c2cc3c(cc2Cl)NC(=O)CO3)c1,.,.,.,.,.
COc1cc2nc(N3CCCCC3)nc(NC(C)C)c2cc1OC,.,/,/,/,/
O=C(NC1CCCC1)C1CC(c2ccc(F)cc2)=NO1 (stereo not given),10µM,.,.,.,.
Nc1ccccc1Nc1cc(-c2ccccc2)nn1-c1cccc(Cl)c1,.,.,.,.,.
O=Cc1ccc(OCc2ccc3ccccc3c2)cc1,4.5µM,.,.,.,.
Cc1ccc(C(=O)CC2(O)C(=O)N(CCc3ccccc3)c3ccc(Cl)cc32)cc1 (stereo not given),.,/,/,/,/
SMILES,BRCA1 expr act,Akt phos inh,CCT chaperon mod,A-T KAP1 phos,MmCpn inh
Nc1nc(COc2ccc3ccccc3c2)cs1,6.31µM,.,.,/,/
CCC(=O)N1CCN(c2ccc(Cl)cc2NC(=O)Cc2ccc(Cl)cc2)CC1,.,-85%,.,/,.
COc1ccc(NC(=S)N2CCC(c3ccccc3)C2)cc1 (stereo not given),2.82µM,.,.,.,.
COc1ccccc1/C=C/C(=O)Nc1cccc(C(C)=O)c1,.,.,.,.,.
Cc1ccc(N2C(=O)CSC23C(=O)N(CC(=O)NCc2ccccc2)c2ccccc23)cc1 (stereo not given),.,/,/,/,/
Nc1c(C(=O)N2CCCC2)sc2nc3c(cc12)CCCCCC3,4.5µM,.,.,.,.
Cc1ccc2c(CC(=O)NCC(=O)Nc3c(C)cccc3C)coc2c1,.,.,.,.,.
COc1ccc(CN(Cc2ccccc2)C(=O)C2CC2)cc1COc1ccc(NC(C)=O)cc1,.,/,/,/,/
FC(F)(F)c1cccc(OCC2CNC(=S)O2)c1 (stereo not given),.,.,.,10µM,.
COc1ccc(OC(=O)Nc2ccccc2)cc1,.,.,.,.,.
Cc1ccccc1-c1nnc(SCc2ccccc2)o1,10µM,.,.,.,.
Cc1ccc(C(=O)N/N=c2\oc3ccccc3cc2C(N)=O)cc1,.,.,-30,.,.
CCC(C)(C(=O)NC1CCCCC1)N(Cc1ccco1)C(=O)c1ccccn1 (stereo not given),.,-107.3%,.,.,.
CSc1nc(-c2ccc(Cl)cc2)nn1S(=O)(=O)c1ccccc1,?,-115%,.,.,.

# Screening results (PubChem BioAssay)
